Experimental data published in paper PMC9911399, “Two distinct binding modes provide the RNA-binding protein RbFox with extraordinary sequence specificity”.
Residue numbers refer to the chain shown, from its start. Over roughly 16,000 sequences, “ka relative to ugcaugu” has its median near 0.0091; the highest 2% begin near 0.032. The full list was thinned out, with the highest values kept by preference.

B1: UGCGAUA (DNA:RNA)
RNA: GGGAGACCGGAAUUCAGAUUGUCCUGCGAUAUUAAAUCCCGUCGUAGCCACCA
DNA 1: CAATCTGAATTCCGGTCTCCC
DNA 2: TGGTGGCTACGACGGGATT
B2: UUGAGCA (DNA:RNA)
RNA: B1 RNA with G26U, C27G, G28A, A29G, U30C
DNA 1: CAATCTGAATTCCGGTCTCCC
DNA 2: TGGTGGCTACGACGGGATT
B3: CUUUUUG (DNA:RNA)
RNA: B1 RNA with U25C, G26U, C27U, G28U, A29U, A31G
DNA 1: CAATCTGAATTCCGGTCTCCC
DNA 2: TGGTGGCTACGACGGGATT
B4: UCAACCU (DNA:RNA)
RNA: B1 RNA with G26C, C27A, G28A, A29C, U30C, A31U
DNA 1: CAATCTGAATTCCGGTCTCCC
DNA 2: TGGTGGCTACGACGGGATT
B5: UACCUGU (DNA:RNA)
RNA: B1 RNA with G26A, G28C, A29U, U30G, A31U
DNA 1: CAATCTGAATTCCGGTCTCCC
DNA 2: TGGTGGCTACGACGGGATT
B6: AGGGCGU (DNA:RNA)
RNA: B1 RNA with U25A, C27G, A29C, U30G, A31U
DNA 1: CAATCTGAATTCCGGTCTCCC
DNA 2: TGGTGGCTACGACGGGATT
B7: GUUUUGU (DNA:RNA)
RNA: GGGAGACCGGAAUUCAGAUUGUCCGUUUUGUUUAAAUCCCGUCGUAGCCACCA
DNA 1: CAATCTGAATTCCGGTCTCCC
DNA 2: TGGTGGCTACGACGGGATT
B8: AAUCCAC (DNA:RNA)
RNA: B7 RNA with G25A, U26A, U28C, U29C, G30A, U31C
DNA 1: CAATCTGAATTCCGGTCTCCC
DNA 2: TGGTGGCTACGACGGGATT
B9: GGGUGCA (DNA:RNA)
RNA: B7 RNA with U26G, U27G, U29G, G30C, U31A
DNA 1: CAATCTGAATTCCGGTCTCCC
DNA 2: TGGTGGCTACGACGGGATT
B10: UGCAGCA (DNA:RNA)
RNA: B1 RNA with G28A, A29G, U30C
DNA 1: CAATCTGAATTCCGGTCTCCC
DNA 2: TGGTGGCTACGACGGGATT
B11: CUGUGCA (DNA:RNA)
RNA: B7 RNA with G25C, U27G, U29G, G30C, U31A
DNA 1: CAATCTGAATTCCGGTCTCCC
DNA 2: TGGTGGCTACGACGGGATT
B12: CCGUGCA (DNA:RNA)
RNA: B7 RNA with G25C, U26C, U27G, U29G, G30C, U31A
DNA 1: CAATCTGAATTCCGGTCTCCC
DNA 2: TGGTGGCTACGACGGGATT
B13: UGGUGCA (DNA:RNA)
RNA: B1 RNA with C27G, G28U, A29G, U30C
DNA 1: CAATCTGAATTCCGGTCTCCC
DNA 2: TGGTGGCTACGACGGGATT
B14: CGGUGCA (DNA:RNA)
RNA: B1 RNA with U25C, C27G, G28U, A29G, U30C
DNA 1: CAATCTGAATTCCGGTCTCCC
DNA 2: TGGTGGCTACGACGGGATT
B15: UGCAUUA (DNA:RNA)
RNA: B1 RNA with G28A, A29U
DNA 1: CAATCTGAATTCCGGTCTCCC
DNA 2: TGGTGGCTACGACGGGATT
B16: UCCUGCA (DNA:RNA)
RNA: B1 RNA with G26C, G28U, A29G, U30C
DNA 1: CAATCTGAATTCCGGTCTCCC
DNA 2: TGGTGGCTACGACGGGATT
B17: UGCUGCA (DNA:RNA)
RNA: B1 RNA with G28U, A29G, U30C
DNA 1: CAATCTGAATTCCGGTCTCCC
DNA 2: TGGTGGCTACGACGGGATT
B18: GGUGCAU (DNA:RNA)
RNA: B7 RNA with U26G, U28G, U29C, G30A
DNA 1: CAATCTGAATTCCGGTCTCCC
DNA 2: TGGTGGCTACGACGGGATT
B19: UGCAUUG (DNA:RNA)
RNA: B1 RNA with G28A, A29U, A31G
DNA 1: CAATCTGAATTCCGGTCTCCC
DNA 2: TGGTGGCTACGACGGGATT
B20: UGCAUUC (DNA:RNA)
RNA: B1 RNA with G28A, A29U, A31C
DNA 1: CAATCTGAATTCCGGTCTCCC
DNA 2: TGGTGGCTACGACGGGATT
B21: CUGUGUG (DNA:RNA)
RNA: B7 RNA with G25C, U27G, U29G, G30U, U31G
DNA 1: CAATCTGAATTCCGGTCTCCC
DNA 2: TGGTGGCTACGACGGGATT
B22: ACUCAGC (DNA:RNA)
RNA: B7 RNA with G25A, U26C, U28C, U29A, U31C
DNA 1: CAATCTGAATTCCGGTCTCCC
DNA 2: TGGTGGCTACGACGGGATT
B23: GUAGGCC (DNA:RNA)
RNA: B7 RNA with U27A, U28G, U29G, G30C, U31C
DNA 1: CAATCTGAATTCCGGTCTCCC
DNA 2: TGGTGGCTACGACGGGATT
B24: UAAAGUG (DNA:RNA)
RNA: B1 RNA with G26A, C27A, G28A, A29G, A31G
DNA 1: CAATCTGAATTCCGGTCTCCC
DNA 2: TGGTGGCTACGACGGGATT
B25: CACUAAU (DNA:RNA)
RNA: B7 RNA with G25C, U26A, U27C, U29A, G30A
DNA 1: CAATCTGAATTCCGGTCTCCC
DNA 2: TGGTGGCTACGACGGGATT
B26: UACCGCC (DNA:RNA)
RNA: B1 RNA with G26A, G28C, A29G, U30C, A31C
DNA 1: CAATCTGAATTCCGGTCTCCC
DNA 2: TGGTGGCTACGACGGGATT
B27: AAUUCUA (DNA:RNA)
RNA: B7 RNA with G25A, U26A, U29C, G30U, U31A
DNA 1: CAATCTGAATTCCGGTCTCCC
DNA 2: TGGTGGCTACGACGGGATT
B28: UGCAUCA (DNA:RNA)
RNA: B1 RNA with G28A, A29U, U30C
DNA 1: CAATCTGAATTCCGGTCTCCC
DNA 2: TGGTGGCTACGACGGGATT
B29: UGCAUCG (DNA:RNA)
RNA: B1 RNA with G28A, A29U, U30C, A31G
DNA 1: CAATCTGAATTCCGGTCTCCC
DNA 2: TGGTGGCTACGACGGGATT
B30: UGCAUCC (DNA:RNA)
RNA: B1 RNA with G28A, A29U, U30C, A31C
DNA 1: CAATCTGAATTCCGGTCTCCC
DNA 2: TGGTGGCTACGACGGGATT
B31: AGGGCCC (DNA:RNA)
RNA: B1 RNA with U25A, C27G, A29C, U30C, A31C
DNA 1: CAATCTGAATTCCGGTCTCCC
DNA 2: TGGTGGCTACGACGGGATT

These binders were tested against T1, RBFOX1 RRM (Homo sapiens, UniProt Q9NWB1 109-208) (assay: EMSA; HiTS-Eq, 1 nM pool, 10 min; buffer printed only for the single-RNA assays: 10 mM Tris pH 7.5, 150 mM NaCl, 3.4 mM EDTA, 0.001% NP-40, 30 C). Details: tags: His6 N-terminal (pET28a); label: 5' 32P.
T1 sequence: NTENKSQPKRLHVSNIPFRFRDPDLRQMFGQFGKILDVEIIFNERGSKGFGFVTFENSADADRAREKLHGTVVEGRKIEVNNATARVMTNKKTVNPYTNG
Procedure, shortened: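 Purified RbFox RRM (wild type or mutant) was equilibrated for 10 min in 50 µL with 1 nM of a 5′-radiolabelled pool of RNA with 7 randomized nucleotides, its flanks annealed to DNA oligonucleotides, across increasing protein concentrations. Free RNA was separated by 8% native PAGE, excised, reverse-transcribed, PCR-barcoded and sequenced on an Illumina HiSeq 2500. Relative association constants came from read-count changes of each variant against the control reaction, normalised to the cognate motif.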
In the case of B1, the binding signal is reported as 0.017 KA relative to UGCAUGU. For B2, the binding signal was 0.0174 KA relative to UGCAUGU. For B3, the binding signal was 0.0263 KA relative to UGCAUGU. With B4 the binding signal was 0.00233 KA relative to UGCAUGU. With B5 the binding signal was 0.0129 KA relative to UGCAUGU. In the case of B6, the binding signal is reported as 0.0222 KA relative to UGCAUGU. In the case of B7, the binding signal is reported as 0.0195 KA relative to UGCAUGU. With B8 the binding signal was 0.000933 KA relative to UGCAUGU. For B9, the binding signal was 0.0415 KA relative to UGCAUGU. With B10 the binding signal was 0.0136 KA relative to UGCAUGU. B11 was tested, and the binding signal was 0.0239 KA relative to UGCAUGU. In the case of B12, the binding signal is reported as 0.017 KA relative to UGCAUGU. For B13, the binding signal was 0.0327 KA relative to UGCAUGU. In the case of B14, the binding signal is reported as 0.0194 KA relative to UGCAUGU. In the case of B15, the binding signal is reported as 0.0146 KA relative to UGCAUGU. In the case of B16, the binding signal is reported as 0.0135 KA relative to UGCAUGU. In the case of B17, the binding signal is reported as 0.0343 KA relative to UGCAUGU. With B18 the binding signal was 0.0241 KA relative to UGCAUGU. In the case of B19, the binding signal is reported as 0.0355 KA relative to UGCAUGU. For B20, the binding signal was 0.0105 KA relative to UGCAUGU. With B21 the binding signal was 0.027 KA relative to UGCAUGU. In the case of B22, the binding signal is reported as 0.00534 KA relative to UGCAUGU. B23 was tested, and the binding signal was 0.00837 KA relative to UGCAUGU. In the case of B24, the binding signal is reported as 0.00935 KA relative to UGCAUGU. B25 was tested, and the binding signal was 0.00175 KA relative to UGCAUGU. For B26, the binding signal was 0.00921 KA relative to UGCAUGU. With B27 the binding signal was 0.00109 KA relative to UGCAUGU. For B28, the binding signal was 0.0118 KA relative to UGCAUGU. B29 was tested, and the binding signal was 0.0295 KA relative to UGCAUGU. B30 was tested, and the binding signal was 0.0337 KA relative to UGCAUGU. For B31, the binding signal was 0.0184 KA relative to UGCAUGU.
